Inconclusive results are not listed. The source made the active and inactive calls. Calls follow the shape of the dose curve; as a rule, active = well fitted inhibition curve with a large enough effect; inconclusive = small, poorly fitted or top-dose-only effect; inactive = flat fitted curve, though single readings scatter.
Target: Galactokinase (Homo sapiens) (UniProt P51570)
Assay: qHTS for Inhibitors of Human Galactokinase (GALK): SAR round 3
Details: ADP detection luminescence, 1 h; series mostly up to 57.5 µM; activity change, negative = inhibition: at the top concentration
Summary of the method: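 Cherry-picked actives were retested in quantitative dose format against 5 nM human galactokinase, using 100 µM galactose and 35 µM ATP at pH 8.0 (HEPES, MgCl2, NaCl). After 1 h at room temperature, product was quantified by luminescence.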

Chain of Galactokinase (Homo sapiens) (P51570 whole entry, looked up): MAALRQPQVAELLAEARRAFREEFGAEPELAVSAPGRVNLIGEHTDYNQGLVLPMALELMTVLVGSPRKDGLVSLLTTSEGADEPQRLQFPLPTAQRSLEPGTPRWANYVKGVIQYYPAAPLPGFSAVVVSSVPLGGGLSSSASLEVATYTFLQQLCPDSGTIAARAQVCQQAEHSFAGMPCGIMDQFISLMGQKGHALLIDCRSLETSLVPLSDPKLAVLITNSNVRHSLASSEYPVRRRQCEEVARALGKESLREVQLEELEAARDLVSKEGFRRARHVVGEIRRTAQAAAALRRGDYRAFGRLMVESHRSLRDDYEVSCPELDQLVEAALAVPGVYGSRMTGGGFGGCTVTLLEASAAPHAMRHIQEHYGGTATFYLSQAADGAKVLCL

Potency, active:
O=C1CCCC2=C1C(c1ccccc1I)N=C(Nc1nc3ccccc3o1)N2 (centres undefined) 6.11 µM
CC1=C(C(=O)Nc2nncs2)C(c2[nH]ncc2Cl)N=C(Nc2nc3ccccc3o2)N1 (centres undefined) 12.2 µM
O=C1CCCC2=C1C(c1ccncc1Cl)N=C(Nc1nc3ccccc3o1)N2 (centres undefined) 19.3 µM

Potency, inactive:
Cc1cccc2oc(NC3=NC(c4[nH]ncc4Cl)C4=C(CCCC4=O)N3)nc12 (centres undefined)

Activity change, negative = inhibition, inactive:
O=C1CCCC2=C1C(c1[nH]ncc1Cl)NC(=NCc1ncc[nH]1)N2 (centres undefined) 1.65%
Cc1cc(NC2=NC(c3[nH]ncc3Cl)C3=C(CCCC3=O)N2)no1 (centres undefined) -5.6%
CC1(C)CC(=O)C2=C(C1)NC(Nc1nc3ccccc3o1)=NC21CCCCC1 -16.9%
Cn1cccc1CN=C1NC2=C(C(=O)CCC2)C(c2[nH]ncc2Cl)N1 (centres undefined) -1.27%
CNC(=O)C1=C(C)NC(Nc2nc3ccccc3o2)=NC12CCCC2 -15.1%
COc1cccc(C2N=C(Nc3nc4ccccc4o3)NC3=C2C(=O)CCC3)c1 (centres undefined) -29%
CC1=C(C(=O)Nc2nc3ccccc3s2)C2(CCCC2)N=C(Nc2nc3ccccc3o2)N1 -10.2%
O=C1CCCC2=C1C(c1cccnc1Br)N=C(Nc1nc3ccccc3o1)N2 (centres undefined) -21.8%
O=C1CC(c2ccccc2)CC2=C1C1(CCCC1)N=C(Nc1nc3ccccc3o1)N2 (centres undefined) -1.13%
Cc1ccc(C2N=C(Nc3nc4ccccc4o3)NC3=C2C(=O)CCC3)cc1 (centres undefined) -4.94%
O=C1CCCC2=C1C(c1[nH]ncc1Cl)NC(=NCCc1ccccc1)N2 (centres undefined) 0.974%
O=C1CCCC2=C1C(c1[nH]ncc1Cl)N=C(Nc1nc3c(Br)cccc3o1)N2 (centres undefined) -4.45%
CC1=C(C(=O)Nc2noc3ccccc23)C2(CCCC2)N=C(Nc2nc3ccccc3o2)N1 2.5%
CN(Cc1ccccc1)C(=O)C1CCN(Cc2cccc3ccccc23)CC1 1.16%
CC1=C(C(=O)NC2CC2)C(c2nn(C)cc2Cl)N=C(Nc2nc3ccccc3o2)N1 (centres undefined) -29.6%
O=C1CCCC2=C1C(c1[nH]ncc1Cl)NC(=NCc1cccs1)N2 (centres undefined) 0.544%
Cc1ccc(C2N=C(Nc3nc4ccccc4o3)NC3=C2C(=O)CCC3)s1 (centres undefined) -21.2%
O=C1NC2=C(C(=O)CCC2)C(c2ccccc2Cl)N1 (centres undefined) 1.11%
O=C1CC(c2ccccc2)CC2=C1C1(CCCCC1)N=C(Nc1nc3ccccc3o1)N2 (centres undefined) 3.27%
COc1ccc2oc(NC3=NC(c4[nH]ncc4Cl)C4=C(CCCC4=O)N3)nc2c1 (centres undefined) 3%
O=C1CCCC2=C1C(c1cccc(Oc3ccccc3)c1)N=C(Nc1nc3ccccc3o1)N2 (centres undefined) -7.55%
O=C1CCCC2=C1C(c1[nH]ncc1Cl)N=C(Nc1nc3ccc(Cl)cc3o1)N2 (centres undefined) -5.94%
Cc1ccc2oc(NC3=NC(c4[nH]ncc4Cl)C4=C(CCCC4=O)N3)nc2c1 (centres undefined) 0.986%
O=C1CCCC2=C1C(c1ccccc1)N=C(Nc1nc3ccccc3o1)N2 (centres undefined) -25%
Cn1ncc(Cl)c1C1N=C(Nc2nc3ccccc3o2)NC2=C1C(=O)CCC2 (centres undefined) -5.52%
O=C1CCCC2=C1C(c1[nH]ncc1Cl)NC(=NCc1ccccc1)N2 (centres undefined) 1.45%
O=C1CCCC2=C1C1(CCCOC1)N=C(Nc1nc3ccccc3o1)N2 (centres undefined) -16.2%
O=C1CCCC2=C1C1(CCCC1)N=C(Nc1nc3cc4ccccc4cc3o1)N2 1.6%
CN(C)c1ccc(C2N=C(Nc3nc4ccccc4o3)NC3=C2C(=O)CCC3)cc1 (centres undefined) -0.254%
O=C1CCCC2=C1C(c1ccccc1Cl)N=C(Nc1ncc(-c3ccccc3)o1)N2 (centres undefined) 8.02%
O=C1CCCC2=C1C(c1cccc(C(F)(F)F)c1)N=C(Nc1nc3ccccc3o1)N2 (centres undefined) -8.12%
Cc1noc(C)c1S(=O)(=O)Nc1ccc(C(=O)Nc2ccc(OC(F)(F)F)cc2)cc1 3.01%
O=C1CCCC2=C1C(c1[nH]ncc1Cl)NC(=S)N2 (centres undefined) 0.552%
O=C1C2=C(CN1Cc1ccccc1)NC(Nc1nc3ccccc3o1)=NC2c1ccccc1Cl (centres undefined) -1.63%
CCOC(=O)c1cnc(NC2=NC(c3ccccc3Cl)C3=C(CCCC3=O)N2)o1 (centres undefined) 1.33%
